Compounds with a hit are over-represented: about 10% of the library has one in this group of screens.
ELG1 DNA repair: qHTS screen for small molecules that inhibit ELG1-dependent DNA repair in human embryonic kidney (HEK293T) cells expressing luciferase-tagged ELG1; HEK293T ELG1-luciferase reporter, luminescence, 16 h; DNA damage induced by 5-fluorouridine; Potency, µM (top dose mostly 46.1 µM), for inactives: top-dose activity change, negative = inhibition, usual class: inhibitors; 330,000 compounds, 2.3% hits; further: on the % scale 0 is the no-effect control and ±100 the full control effect; nearly all actives have a fitted effect of over 55% in size
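Step one: seed 2,000 cells per well. Step two: pin-transfer compound or DMSO alongside 5-fluorouridine. Step three: incubate 16 hr, 37 °C, 5% CO2. Step four: add ONE-Glo, wait 30 min, read luminescence.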
Gal4-VP16 FLuc: VP16 counterscreen qHTS for inhibitors of ROR gamma transcriptional activity; AID 2546, 2010; Drosophila S2 Gal4-VP16 UAS-luciferase, luminescence, 20 h; 310,000 compounds, 3.5% hits; Potency, µM (highest dose often 53.6 µM), for inactives: top-dose activity, negative = inhibition, hits mostly inhibitors;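 further: Gal4-VP16 expression switched on by copper sulfate through the metallothionein promoter; on the % scale 0 is the no-effect control and ±100 the full control effect; nearly all actives have a fitted effect of over 50% in size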
SW480 rerep: A quantitative high throughput screen for small molecules that induce DNA re-replication in SW480 colon adenocarcinoma cells; SW480 DNA re-replication, Hoechst DNA content imaging, 48 h; Potency, µM (titrated, usually from 46.1 µM), for the others: at the top dose re-replication activation, usual class: activators; 340,000 compounds, 1.8% hits; further: % of control where 0% means no effect; nearly all actives have a fitted effect of over 55% in size
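Quantitative HTS format with DMSO vehicle controls; 48 hr drug incubation at 37 C, then 40 min Hoechst staining and scanning imager measurement at 405 nm excitation.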
RORg inh: qHTS for inhibitors of ROR gamma transcriptional activity. Drosophila S2 Gal4-RORgamma UAS-luciferase reporter, 20 h. 310,000 compounds, 5.4% hits. AID 2551, 2010. Potency, µM (doses to about 53.6 µM), for inactives: at the highest dose activity change, negative = inhibition, actives largely listed as inhibitors. Nuclear receptor ROR-gamma (Mus musculus), P51450; further: on the % scale 0 is the no-effect control and ±100 the full control effect; nearly all actives have a fitted effect of over 60% in size
Target sequence (P51450 whole entry, looked up, the tested form may be a part): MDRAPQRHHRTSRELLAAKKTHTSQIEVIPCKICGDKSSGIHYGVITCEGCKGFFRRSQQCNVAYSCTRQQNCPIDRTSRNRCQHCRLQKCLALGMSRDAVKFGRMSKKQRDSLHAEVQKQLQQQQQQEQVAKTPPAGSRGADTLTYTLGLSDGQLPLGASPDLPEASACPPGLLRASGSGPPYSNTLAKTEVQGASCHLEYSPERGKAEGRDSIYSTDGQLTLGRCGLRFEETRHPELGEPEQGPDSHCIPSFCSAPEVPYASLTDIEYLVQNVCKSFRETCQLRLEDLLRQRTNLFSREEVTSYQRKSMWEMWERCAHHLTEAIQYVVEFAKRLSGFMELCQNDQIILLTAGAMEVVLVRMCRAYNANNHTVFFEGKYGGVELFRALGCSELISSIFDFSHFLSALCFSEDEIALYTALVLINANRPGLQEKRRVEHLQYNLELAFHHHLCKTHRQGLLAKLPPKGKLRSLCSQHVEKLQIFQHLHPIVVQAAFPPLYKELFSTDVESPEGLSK
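ROR gamma transcriptional activity was tracked as Gal4-UAS luciferase output in stably transfected Drosophila Schneider cells, with compound added 1 hr before 700 uM copper sulfate induction and a 20 hr ambient-temperature incubation.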
MCF10A rereplic: A quantitative high throughput screen for small molecules that induce DNA re-replication in MCF 10a normal breast cells | MCF 10A DNA re-replication, Hoechst nuclear intensity, 48 h | Potency, µM (top dose mostly 46.1 µM), without a hit: at the highest dose activity, positive = re-replication, usual class: activators | 350,000 compounds, 2.9% hits; further: % of control where 0% means no effect; nearly all actives have a fitted effect of over 50% in size
Active calls of the source: *; ? = inconclusive; nt = no result given; ! = not confirmed by another sample; [ ] = another dose, or the depositor's remark. The call rests on the fitted dose curve; in most records, active means well fitted curve in the direction sought with a large enough effect; inconclusive means small, poorly fitted or top-dose-only effect, or another doubt; inactive means no such curve, though single readings can be large; an effect the other way counts as inactive or inconclusive. Potency means the concentration at half of the fitted maximal effect.

SMILES	ELG1 DNA repair	Gal4-VP16 FLuc	SW480 rerep	RORg inh	MCF10A rereplic
NC(=O)Cn1cc(C(=O)C(=O)N2CCOCC2)c2ccccc21	2.9%	-5.8%	13.2%	-27.1%	-17.6%
C=CCn1c(C(C)NC(=O)c2ccc(C)cc2)n[nH]c1=S (stereo not given)	11.8%	0.2%	1.7%	?	0.3%
COc1ccccc1Nc1nc(-c2sc(NC(=O)C(C)(C)C)nc2C)cs1	?	6.31µM*	17.1%[9.22 µM]	?	5.3%
Nc1c(Cl)ncnc1NCCc1ccc(O)cc1	10.3µM*	7.94µM*	?	-4.1%	1.2%
Cc1cc(NC(=O)COc2ccc(Cl)cc2Cl)n(-c2ccccc2)n1	?	-8.2%	-7.5%	-7.0%	2.3%
Cc1[nH]c2ccc(C(=O)NC3CCCC3)cc2c1C	?	nt	2.59µM*	nt	6.4%
CC(=O)c1ccc(OC2C=CC(C#Cc3ccc(Br)cc3)OC2CO)cc1 (stereo not given)	nt	0.5%[10 µM]	nt	21.3%[10 µM]	nt
O=C(c1csnn1)N1CCC2(CC1)CCN(c1ccncc1)CC2	nt	1.6%	nt	-0.1%	nt
COc1ccc(CCNC(=S)NC(=O)c2cccc([N+](=O)[O-])c2)cc1OC	-6.6%	15.8µM*	2.0%	12.6µM*	0.5%
Cc1[nH]c2ccccc2c1CCN(Cc1cccs1)C(=S)Nc1ccccc1	?	-1.9%	-5.5%	5.62µM*	-0.3%
Cc1c(Cl)c(C(=O)Nc2nc3ccccc3n2CCN2CCCCC2)nn1C	21.9%	-24.1%	nt	?	nt
COc1ccc(-c2noc(N3CCC(C(=O)Nc4ccc(OC)cc4OC)CC3)n2)cc1	13µM*	-7.1%	-9.0%	-21.9%	6.1%
CC(C)COc1ccc(-c2nn(-c3ccccc3)cc2C(=O)Nc2nccs2)cc1	-14.1%	4.47µM*	?	2.51µM*	-178.4%[0.0737 µM]
O=c1ccc2cc3c(-c4ccccc4)coc3cc2o1	15.9%	16.6%	0.4%	41.1%	23.1µM*
COc1ccc(NC(=S)N2CCN(Cc3ccccc3)CC2)cc1	6.8%	15.9%[10 µM]	-2.3%	11.2µM*	6.4%
CC(=O)N[C@@H](CC(=O)O)C(=O)O	12.1%	10.4%[17 µM]	-59.1%	0.8%[16.9 µM]	-2.2%
CC(C)C[C@H](NC(=O)c1nc[nH]c1C(=O)N1CCc2ccccc2C1)C(=O)OC(C)(C)C	-29.2%	?	0.6%	11.2µM*	-4.7%
COC(=O)N[C@@H](c1cccc(C)c1)[C@@H](C)[N+](=O)[O-]	nt	4.2%	nt	-3.5%	nt
COc1cccc(N2CCN(C(=S)Nc3cc(C)cc(C)c3)CC2)c1	-0.5%	-2.0%	?	3.98µM*	11.2µM*
O=[N+]([O-])c1cccc(/C=N/N2CCN(c3ccccn3)CC2)c1	?	-0.9%	?	?	7.0%
COc1ccc(C(=O)NC2(C(F)(F)F)NC(=O)N(CCCc3ccccc3)C2=O)cc1OC (stereo not given)	-20.1%	-3.5%	-1.8%	?	1.5%
CCCC(=O)O[C@]1(C(=O)COC(C)=O)CC[C@H]2C3C[C@H](F)C4=CC(=O)C=CC4(C)[C@@]3(F)[C@@H](O)CC21C (stereo not given in full)	nt	1.0%	8.6%	-25.1%	-0.2%
O=c1[nH]c(C2CCN(S(=O)(=O)/C=C/c3ccccc3)CC2)nc2c1nnn2Cc1ccc(F)cc1	?	-7.4%	?	40.8%	19.7%
